This is a sample that favours compounds with a hit; in the whole collection about 0.74% have one here.
Akt phos inh: Akt phosphorylation inhibition | Neuro2A IGF-stimulated pAkt S473 HTRF, 20 min; stronger effect = lower value | activity change, % for hits at 50 µM | actives 0.32% (n = 360,000); in the data active = activity change below about -80%; inconclusive = mostly about -51% to -80%; also: % is scaled to controls: 0 for no effect and ±100 for the full control effect
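Single-point screen (50 µM final compound) in Neuro2A cells stimulated 20 min with 6 nM IGF at 37 deg C. After lysis, Ser473-phosphorylated Akt read by HTRF (ex 330 nm, em 615/665 nm) as the 665/615 ratio.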
Vif-A3G inh: blocks the Vif interaction with human APOBEC3G; HeLa A3G-eYFP + Vif (tagged APOBEC3G with the HIV-1 protein that degrades it), YFP fluorescence, overnight; actives 0.076% (n = 410,000); Q9HC16; Potency, µM (top dose mostly 46.1 µM), for inactives: at the top dose activity, negative = active, most hits filed as inhibitors; also: potency is read from the fitted curve at half-maximal effect; % is scaled to controls: 0 for no effect and ±100 for the full control effect; nearly all actives have a fitted effect of over 60% in size
Target sequence (Q9HC16 whole entry, looked up): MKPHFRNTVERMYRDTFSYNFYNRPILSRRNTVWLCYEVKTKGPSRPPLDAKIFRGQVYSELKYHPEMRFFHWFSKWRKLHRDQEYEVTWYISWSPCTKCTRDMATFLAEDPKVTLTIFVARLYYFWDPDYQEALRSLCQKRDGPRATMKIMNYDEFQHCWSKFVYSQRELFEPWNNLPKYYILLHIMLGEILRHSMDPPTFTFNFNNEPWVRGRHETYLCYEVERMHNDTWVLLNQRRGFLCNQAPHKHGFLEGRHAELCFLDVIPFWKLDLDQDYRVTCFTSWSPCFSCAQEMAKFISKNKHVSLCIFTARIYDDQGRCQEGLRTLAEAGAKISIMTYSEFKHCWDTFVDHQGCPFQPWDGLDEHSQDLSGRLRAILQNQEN
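HeLa cells stably expressing Vif and C-terminally eYFP-tagged A3G, seeded overnight at 37 deg C, then exposed to compound by pintool overnight at 37 deg C. Rise in yellow fluorescence (Ex 488/Em 500-530, Acumen) marks blocked Vif-driven A3G degradation.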
LDHA block: inhibitors of human lactate dehydrogenase A | purified LDHA, NADH/diaphorase-resazurin fluorescence; stronger effect = lower value | activity change, % (values are at about 110 or 230 µM) | actives 0.15% (n = 480,000); in the data active = activity change below about -30%; inconclusive = mostly about -25% to -30%;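 also: plate controls were DMSO wells for no effect and wells without enzyme for full effect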
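Human LDH5 (2 nM) was incubated with 0.06 mM NADH and 0.2 mM pyruvate for 5 min at room temperature in Tris pH 7.4. Remaining NADH was coupled through diaphorase/resazurin, and resorufin fluorescence was read at 0 and 20 min.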
PINK1 expr mod: PINK1 expression modulation | PINK1 immunofluorescence, high-content cytometry, 24 h | Potency, µM (highest dose often 76.6 µM), for inactives: at the top dose activation (PINK1 increase), usual class: activators | actives 0.2% (n = 410,000) | AID 624263; active = well fitted activation curve with a large enough effect; inconclusive = small, poorly fitted or top-dose-only effect; cell line not stated here; also: potency is read from the fitted curve at half-maximal effect; % of control where 0% means no effect; nearly all actives have a fitted effect of over 65% in size
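A stable cell line was treated with compounds at 5 concentrations for 24 hours, with CCCP as control. PINK1 levels and mitochondrial localization were measured by immunofluorescence with mitochondrial, cell and nuclear markers after fixation, read by laser-scanning cytometry.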
Vif-APOBEC3F blk: inhibitors of Vif-A3F interaction. HeLa A3F-eYFP + Vif (tagged APOBEC3F with the HIV-1 protein that degrades it), YFP fluorescence increase. Potency, µM (series often up to 46.1 µM), for inactives: top-dose activity, negative = active. actives 0.2% (n = 390,000). AID 602313; also: potency is read from the fitted curve at half-maximal effect; % of control where 0% means no effect; nearly all actives have a fitted effect of over 65% in size
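HeLa cells stably expressing A3F-eYFP plus Vif, plated and incubated overnight at 37 deg C, then exposed to compounds overnight at 37 deg C. Blocked degradation read as raised yellow fluorescence (Ex 488/Em 500-530).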
Glioma ERSR ind: inducers of ER stress response in human glioma cells | U87-MG GRP78 promoter luciferase reporter, 16 h | Potency, µM, without a hit: at the top dose activation, most hits filed as activators | actives 0.02% (n = 420,000) | AID 602332; also: potency is read from the fitted curve at half-maximal effect; series mostly up to about 76 µM; % of control where 0% means no effect; nearly all actives have a fitted effect of over 35% in size
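ERSR induction read as luciferase luminescence (Bright-Glo, 10 min at room temperature) in stably transfected human U87-MG glioma cells exposed to compounds for 16 h, using GRP78 as sensor.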
Active calls of the source: *; i = inactive; ? = inconclusive; . = not tested or not shown; [ ] = another dose, or the depositor's remark. Unless noted, calls follow the shape of the dose curve; as a rule, active = well fitted curve in the direction sought with a large enough effect; inconclusive = small, poorly fitted or top-dose-only effect, or another doubt; inactive = no such curve, though single readings can be large; an effect the other way counts as inactive or inconclusive.

SMILES | Akt phos inh | Vif-A3G inh | LDHA block | PINK1 expr mod | Vif-APOBEC3F blk | Glioma ERSR ind
CN(C)c1ccc(/C=C(/C(=O)c2ccc(Cl)cc2Cl)n2cncn2)cc1 | i | 13µM* | -3 | 5% | ? | -6%
Cc1ccc2nc(NS(=O)(=O)c3ccc(Cl)cc3)c(Nc3ccc(C(=O)O)cc3)nc2c1 | . | -3% | 4 | 0% | 4.5µM* | -2%
CNC(C(=O)OC)c1ccc(Cl)c(Cl)c1 (stereo not drawn) | . | . | -5 | . | . | .
O=C(c1ccc(Br)o1)N1CCN(C/C=C/c2ccccc2)CC1 | -109%* | 1% | 0 | -1% | 4% | -1%
CCC(=O)Nc1cc(-c2nc3cc(OC)ccc3o2)ccc1C | . | . | 5 | . | . | .
CC(=O)Nc1ccc(SCC(=O)N(CCC#N)c2cc(C)cc(C)c2)cc1 | -110%* | -1% | -6 | -1% | -12% | -3%
CN(C)NC(=S)Nc1cccc(C(F)(F)F)c1 | i | -3% | -4 | 0% | 10% | -1%
Cc1ccccc1NC(=O)/C=C/c1cccs1 | i | -1% | -8 | 0% | 3% | 4%
CCc1c(C)nc2ncnn2c1N1CCC(C(=O)Nc2ccc(C)cc2)CC1 | i | 0% | 2 | ? | -13% | -4%
CCOc1ccc(CNC(=O)c2ccc(-c3nc(CS(=O)(=O)c4ccccc4)c(C)o3)cc2)cc1 | . | -13% | -35* | ? | -15% | 7%
NS(=O)(=O)c1ccc(NC(=O)CN2C(=O)CCC2=O)cc1 | i | 4% | -15 | 1% | 0% | -3%
CCOc1ccc(CCNC(=O)C2CCC(=O)N2CCc2ccccc2)cc1OCC (stereo not drawn) | -82%* | 3% | -6 | 4%[38.3 µM] | -14% | 0%
O=S(=O)(c1ccc2ccccc2c1)N(Cc1ccco1)Cc1cccs1 | . | . | 13 | . | . | .
O=C(NC1CCCCC1)C1CC=CCC1c1nc2ccccc2s1 (stereo not drawn) | . | . | 7 | . | . | .
COC(=O)C1C(O)=C(C=NCc2ccccc2)C(=O)CC1(C)C (stereo not drawn) | -114%* | 3% | -4 | -1% | . | -4%
COc1ccc(C)cc1NC(=O)CSc1nnc(COc2ccccc2)n1Cc1ccco1 | -98%* | 2% | 2 | 0% | . | -7%
O=C(Cn1cc(I)c(=O)c(I)c1)N1CCCCC1 | . | . | 2 | . | . | .
O=C(COc1ncnc2ccccc12)N1CCN(c2ccccc2)CC1 | i | -2% | -8 | 1% | 7% | -3%
COc1cc(OC)c(OC)cc1CN1CCN(Cc2ccc(SC)cc2)CC1 | i | 0% | -30* | 1% | -7% | -3%
CCOC(=O)CC(=O)CSc1nc2c(sc(=S)n2-c2ccccc2)c(=O)[nH]1 | . | 5% | 1 | -3%[38.3 µM] | 0% | 4%
CN(C)c1ccc(/C=C/c2sc3ccccc3[n+]2CCCCI)cc1 | . | -11% | -8 | ? | . | -10%
O=C(NN1CCOCC1)c1cccc2ccccc12 | i | 0% | -4 | -1% | 13% | -3%
CCc1cc(=S)n2c([nH]c3ccccc32)c1C#N | i | -2% | -20 | 16µM* | 2% | -3%
Cn1cc(S(=O)(=O)N2CCCC(C(=O)Nc3ccn(Cc4ccc(Cl)cc4)n3)C2)cn1 (stereo not drawn) | . | . | -3 | . | . | .
Nc1nc(SCc2ccccc2Cl)nc2nc3c(cc12)CCCC3 | i | ? | -3 | 15%[38.3 µM] | ? | -2%
SMILES | Akt phos inh | Vif-A3G inh | LDHA block | PINK1 expr mod | Vif-APOBEC3F blk | Glioma ERSR ind
CC1CCN(c2nc(-c3cccnc3)nc3scc(-c4ccccc4)c23)CC1 | i | 0% | -2 | 2% | 2% | -2%
Cc1cc(C)n(C(=O)/C(C#N)=N/Nc2cc(Cl)cc(Cl)c2)n1 | i | 1% | -2 | 25µM* | -5% | -5%
O=C(NCC12CC3CC(CC(C3)C1)C2)c1nc2ncccn2n1 | -119%* | 2% | -1 | -1% | 8% | -2%
O=C(CNc1ccc(C(F)(F)F)cc1)Nc1cccc(S(=O)(=O)N2CCCCC2)c1 | i | -18% | -1 | 45µM* | -14% | 0%
O=C(CC(c1cccc(F)c1)n1cccc1)Nc1ccc2c(c1)OCO2 (stereo not drawn) | . | . | 3 | . | . | .
COc1cccc(NC(=O)CSc2nnc(-c3cccs3)n2C)c1 | -107%* | -2% | -6 | 2% | 0% | -1%
O=C(O)c1cc2nc3c(c(C(F)(F)F)n2n1)CCc1ccccc1-3 | -114%* | -2% | -1 | -2% | -9% | -5%
